# Source: publication PMC4336329 (PLoS ONE, 2015)
# Out of some 310,000 compounds screened, about 14,000 (4.5%) showed an effect of 50% or more. The effect is printed as a negative number. The list comes from a sample in which strong results are over-represented; it also holds similar structures and randomly drawn compounds.
# Target: human ether-à-go-go-related gene (hERG) potassium channel (human, UniProt Q12809)
# Assay: primary screen, population patch clamp on CHO cells stably expressing hERG; higher = less effect of the substance
# 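Further: peak tail current of the secondary pulse compared with the same well before compound.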
# human ether-à-go-go-related gene (hERG) potassium channel, sequence (Q12809 whole entry, looked up): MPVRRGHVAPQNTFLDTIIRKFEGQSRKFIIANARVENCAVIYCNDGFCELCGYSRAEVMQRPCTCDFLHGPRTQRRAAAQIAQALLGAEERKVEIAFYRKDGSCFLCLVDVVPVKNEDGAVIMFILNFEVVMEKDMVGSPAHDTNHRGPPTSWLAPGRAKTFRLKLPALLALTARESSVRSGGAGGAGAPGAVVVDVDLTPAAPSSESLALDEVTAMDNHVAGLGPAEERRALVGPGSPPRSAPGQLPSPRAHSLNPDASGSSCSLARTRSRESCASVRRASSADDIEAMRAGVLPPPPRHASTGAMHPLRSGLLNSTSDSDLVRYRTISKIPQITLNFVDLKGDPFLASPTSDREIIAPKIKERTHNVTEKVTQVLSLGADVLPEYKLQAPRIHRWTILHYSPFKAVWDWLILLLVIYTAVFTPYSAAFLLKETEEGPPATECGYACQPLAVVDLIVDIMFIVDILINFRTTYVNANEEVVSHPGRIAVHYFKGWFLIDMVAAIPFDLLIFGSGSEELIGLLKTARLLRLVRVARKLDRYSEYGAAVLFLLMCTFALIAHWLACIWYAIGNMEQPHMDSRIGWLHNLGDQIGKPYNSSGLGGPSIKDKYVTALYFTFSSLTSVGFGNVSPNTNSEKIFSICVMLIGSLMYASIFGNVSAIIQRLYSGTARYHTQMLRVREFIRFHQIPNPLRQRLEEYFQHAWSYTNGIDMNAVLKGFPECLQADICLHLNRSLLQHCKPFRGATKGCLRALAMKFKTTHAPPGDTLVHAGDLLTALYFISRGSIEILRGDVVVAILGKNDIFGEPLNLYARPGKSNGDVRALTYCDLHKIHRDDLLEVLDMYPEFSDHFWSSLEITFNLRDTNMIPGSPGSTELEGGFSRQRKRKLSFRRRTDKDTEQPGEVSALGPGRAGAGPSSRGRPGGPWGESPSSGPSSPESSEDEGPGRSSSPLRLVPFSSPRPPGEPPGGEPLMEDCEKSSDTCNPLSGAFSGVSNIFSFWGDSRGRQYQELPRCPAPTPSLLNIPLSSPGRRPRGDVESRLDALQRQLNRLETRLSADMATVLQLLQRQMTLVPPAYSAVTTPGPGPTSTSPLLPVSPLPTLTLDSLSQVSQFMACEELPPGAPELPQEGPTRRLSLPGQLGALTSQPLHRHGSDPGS
row,SMILES,"hERG current change (%, negative = inhibition) at 10uM [%]"
1,Cc1ccc(OCCn2c(=O)cnc3ccccc32)cc1,-9.95
2,COc1ccc(C(=O)N2CCc3cc(OC)c(OC)cc3C2c2ccc(OC)c(OC)c2)cc1OC (centres unmarked),1.43
3,O=C(/C(C=Nc1cccc(C(F)(F)F)c1)=C(/O)c1ccco1)C(F)(F)F,-29.8
4,Cc1ccc(-c2nc(CSCC(=O)NCc3cccnc3)c(C)o2)cc1,-15.3
5,COc1ccc(S(=O)(=O)Nc2ccc3c(c2)n(C)c(=O)n3C)cc1C,2.39
6,O=C(Nc1ccccc1C(=O)N1CCCC1)c1cccc(S(=O)(=O)N2CCCCCC2)c1,-39.3
7,COC(=O)C1=C(C)N(CC2CC2)C(=NCc2cc(OC)c(OC)c(OC)c2)N[C@H]1c1ccccc1,-17.5
8,COc1ccc(NC(=O)CSc2nnc(Cc3cccn3C)n2-c2ccc(OC)cc2)cc1,-21.2
9,CC(=O)c1ccc(S(=O)(=O)N(C)CC(=O)Nc2ccc(C)cc2)cc1,-0.949
10,O=C(NCCc1c[nH]c2ccccc12)/C(=C/c1cccnc1)NC(=O)c1ccccc1,-14.3
11,CCOC(=O)CCCCC(=O)c1[nH]c(=O)[nH]c1C[n+]1ccccc1.[Cl-],26.4
12,CCc1nnc(NC(=O)CSc2nc3cc(OC)c(OC)cc3cc2C)s1,5.07
13,O=C(NCc1ccncc1)/C(=C\c1ccc(F)cc1)NC(=O)c1ccccc1,-70.9
14,Cc1ccc(Cl)cc1NC(=O)C1CCCN1S(=O)(=O)c1ccc(-c2ccc(=O)[nH]n2)s1 (centres unmarked),-65.4
15,CCOc1ccccc1OCC(=O)NCCc1ccc(S(N)(=O)=O)cc1,10.9
16,CCN1/C(=C\C=C2\C(=O)N(C)C(=S)N2C)Sc2ccccc21,24
17,O=C(c1ccc(Cl)c(S(=O)(=O)N2CCOCC2)c1)N1CCN(Cc2ccccc2)CC1,-25.3
18,CCn1c(SCc2nc3sc(C(=O)O)c(C)c3c(=O)[nH]2)nc2ccccc21,3.32
19,O=C(C1CCCN1S(=O)(=O)c1cccc2nsnc12)N1CCN(c2ccccc2)CC1 (centres unmarked),-69.5
20,Cc1ccc2c(c1)NC(=O)C(CC(=O)NCCCN1CCN(c3cc(C)ccc3C)CC1)O2 (centres unmarked),-61.4
21,CC(=O)Nc1cccc(NC(=O)COc2ccc3c(c2)OCO3)c1,4.48
22,Cc1ccc(C)c(CN2CCC(n3nnc4cc(F)ccc43)CC2)c1,-21.2
23,CN(Cc1ccc(Cl)cc1)C(=O)c1cc(S(=O)(=O)N2CCOCC2)ccc1N1CCCC1,-72.8
24,C=CCOc1ccc(CN(C)CC(O)COc2ccc(CCC(C)=O)cc2)cc1 (centres unmarked),-63.6

row,SMILES,"hERG current change (%, negative = inhibition) at 10uM [%]"
1,O=C(Nc1ccc(-c2nc3ccccc3[nH]2)cc1)c1ccc2c(c1)OCO2,6.85
2,Cc1ccc(NC(=O)c2cnc(N3CCN(c4ccccn4)CC3)c3ccccc23)c(Br)c1,10.7
3,COCc1ccc(CN2CCCC(CCC(=O)NCc3cccc(OC)c3)C2)o1 (centres unmarked),-23.5
4,CCN(CC)S(=O)(=O)c1cccc(-c2nnc(SCc3nc4ccccc4s3)o2)c1,-3.82
5,O=C(CSc1nnc(-c2ccco2)n1Cc1ccccc1)NC(=O)NCc1ccco1,-74.7
6,O=C(c1cc(C(=O)N2CCN(c3ccc(F)cc3)CC2)cc([N+](=O)[O-])c1)N1CCN(c2ccc(F)cc2)CC1,-26.2
7,CC(C(=O)NCc1cccs1)n1cccc1 (centres unmarked),7.58
8,COc1ccc2cc3cc(C(=O)NCCCN4CCOCC4)oc3nc2c1,-5.55
9,COc1cc(CC(=O)Nc2nc(C)cs2)cc(OC)c1OC,5.84
10,O=C(c1ccc(N2CCCC2)c([N+](=O)[O-])c1)N1CCN(c2ccccn2)CC1,-21.8
11,O=C(CN(CC1CCCO1)C(=O)CNS(=O)(=O)c1ccc(F)cc1)NCc1ccccc1 (centres unmarked),7.27
12,Cc1ccc(Nc2cnn(C34CC5CC(CC(CC(=O)O)(C5)C3)C4)c(=O)c2Cl)cc1,12
13,O=C(N/C=C\c1ccccc1)NCc1ccc(Cl)cc1,1.95
14,CC(C)C[C@H](NC(=O)c1nc[nH]c1C(=O)NCc1ccc(CNC(=O)OC(C)(C)C)cc1)C(=O)OC(C)(C)C,2.06
15,O=S(=O)(c1ccc(NC2CCCCC2)cc1)N1CCOCC1,-23.7
16,Cc1cc(=O)oc2cc(OCC(=O)NC3CC(C)(C)NC(C)(C)C3)ccc12,-34.2
17,Cc1ccc(/C=C/C(=O)NCCCN2CCN(CCCNC(=O)/C=C/c3ccc(C)o3)CC2)o1,-78.3
18,CCN(CC)S(=O)(=O)c1ccc(NCCCn2ccnc2)c([N+](=O)[O-])c1,-57.2
19,Oc1ccc(/C(Cc2ccccn2)=N\Nc2ccccc2)c(O)c1,8.76
20,CC(=O)c1ccc(Nc2cc(C)nc3ccccc23)cc1,-31.3
21,O=C(Nc1nc2ccccc2[nH]1)C1CCN(S(=O)(=O)c2cccs2)CC1,-0.923
22,CCOC(=O)Nc1ccc2c(c1)OCO2,26.2
23,COc1cccc(-c2nn(-c3ccccc3)cc2CN(C)Cc2ccno2)c1,3.65
24,N#Cc1nc(COc2ccc(F)cc2)oc1NCCN1CCOCC1,-12.9

row,SMILES,"hERG current change (%, negative = inhibition) at 10uM [%]"
1,CCOC(=O)N1CCN(c2c(N3CCN(C(=O)OCC)CC3)c(=O)c2=O)CC1,-29.1
2,CCOc1ccc2nc(NC(=O)CSc3nnc(-c4ccncc4)n3CC3CCCO3)sc2c1 (centres unmarked),3.71
3,CCN(CC)/C(=N\S(=O)(=O)c1ccc(F)cc1)c1ccccc1,8.34
4,Nc1ncn[nH]1,13.5
5,COc1cc2c(cc1OC)CN(C(C)C(=O)N1CCc3ccccc31)CC2 (centres unmarked),-14
6,O=C(c1ccc2c3c(cccc13)CC2)C1CCCN(Cc2ccccn2)C1 (centres unmarked),-42.5
7,CCCCOC(=O)NC(NCC(O)c1ccccc1)(C(F)(F)F)C(F)(F)F (centres unmarked),6.78
8,CNC(=S)N(Cc1cc2cc(C)cc(C)c2[nH]c1=O)C1CCCC1,-3.94
9,CCN(CC)CCCN(Cc1cc2cc3c(cc2[nH]c1=O)OCCO3)C(=O)Nc1ccc(F)cc1,-61.6
10,CCCc1nc(SCC(=O)NCc2ccco2)c2c(=O)n(C)c(=O)n(C)c2n1,0.943
11,CCOC(=O)N1CCN(S(=O)(=O)c2ccc(C(=O)N(CCCN(C)C)c3nc4c(F)cc(F)cc4s3)cc2)CC1.Cl,-51.3
12,CC(C)c1ccc(NC(=O)CSc2nc(=O)n(CCN3CCOCC3)c3c2CCC3)cc1,-41.5
13,Cc1ccc(-n2nc(C(=O)O)cc2-c2ccc(Cl)cc2)cc1,24.9
14,COC(=O)c1[nH]c(C)c(/C(O)=C2\C(=O)C(=O)N(CCN(C)C)C2c2ccccc2OC)c1C (centres unmarked),15.3
15,CCOC(=O)N1CCC(NC(=O)CS(=O)Cc2nc(-c3ccc(Cl)cc3)oc2C)CC1 (centres unmarked),-47.4
16,COc1cc(NC(=O)NCC2CCN(Cc3ccc(C)cc3)CC2)cc(OC)c1OC,-0.392
17,c1ccc(-c2csc(N3CCN(c4ccccn4)CC3)n2)cc1,-1.09
18,Cc1ccc(NCCC(=O)c2ccc(Br)cc2)cc1,0.444
19,CCC(/C=C1\Sc2ccc(OC)cc2N1CC)=C\c1sc2ccc(OC)cc2[n+]1CCCS(=O)(=O)[O-],15
20,CCN1CCN(c2cc(C)c3cc(NC(=S)NCCN(C)C)ccc3n2)CC1,3.21
21,CCOc1ccc(S(=O)(=O)NCCC(=O)N2CCN(Cc3ccccc3)CC2)cc1,-54.2
22,CCOC(=O)N1CCN(Cc2nc3c(c(=O)[nH]c(=O)n3C)n2CCCc2ccccc2)CC1,-37.5
23,CCc1ccccc1N(CC(=O)NCc1ccco1)C(=O)CCC(=O)Nc1ccccn1,-7.41
24,CN(Cc1nccs1)C(=O)c1ccc(OC2CCN(CCc3ccccc3)CC2)cc1,-58.9

row,SMILES,"hERG current change (%, negative = inhibition) at 10uM [%]"
1,CCN(c1cccc(C)c1)C(C(=O)Nc1ccc(OC)cc1)c1cc2c(cc1[N+](=O)[O-])OCO2 (centres unmarked),21.1
2,Cc1c(NC(=O)c2ccc(Cl)nc2)cccc1-c1nc2cccnc2s1,-48.1
3,Oc1ccccc1CN1CCCC(N2CCN(c3cccc(C(F)(F)F)c3)CC2)C1 (centres unmarked),-61.9
4,O=C(/C=C/c1ccc(Cl)cc1)Nc1ccc(CN2CCOCC2)cc1,-28
5,COc1ccccc1OCC(=O)Nc1cc(S(=O)(=O)N2CCCCC2)ccc1N1CCCCC1,2.21
6,CC(=O)Nc1ccc(Nc2ncnc3c2cnn3-c2cccc(C)c2)cc1,10
7,CCOC(=O)C1(CCOc2ccccc2)CCN(Cc2cccc(O)c2)CC1,-63.1
8,CCOc1cccc(OCCOCCN(C)Cc2ccccc2)c1,-49.3
9,Cc1ccc(S(=O)(=O)N(CC(=O)NCc2cccnc2)C2CCCCC2)cc1,-63.3
10,Fc1ccccc1CNc1nc(-c2cccnc2)nc2ccccc12,17.8
11,O=[N+]([O-])c1ccc(S(=O)(=O)Nc2ccc(-c3ccc(N4CCOCC4)nn3)cc2)cc1,-7.79
12,CCC1CCCCN1C(=O)c1ccc(OC2CCN(C(=O)COC)CC2)cc1 (centres unmarked),6.08
13,CCOc1ccc(NC(=O)CCC(=O)OC)cc1,-1.95
14,COc1ccc(CNCC(O)COCc2cccs2)cc1 (centres unmarked),-60.8
15,Cc1ccc2c(c1)NC(=O)C(CC(=O)NCCCN1CCCCC1)O2 (centres unmarked),-0.113
16,O=C(NCc1cccnc1)Nc1ccc(F)cc1F,-4.58
17,O=C(NCCN1CCOCC1)c1ccc(Cl)c(S(=O)(=O)N2CCOCC2)c1,13.1
18,Cc1ccc2c(ccc(=S)n2C)c1,22.1
19,O=C(CCc1nnc(Cc2cccc(C(F)(F)F)c2)o1)NC1CC1,32.2
20,COC(=O)Cc1c(C)c2ccc(OC3CCCCC3=O)c(C)c2oc1=O (centres unmarked),3.77
21,CC(C)(C)c1ccc(C(=O)NNC(=O)CCc2ccccc2)cc1,7.16
22,C[C@H]1CCC(=O)N(CCSc2ccc(Br)cc2)CC1,-23.8
23,Cn1cc(-c2nnnn2-c2ccccc2)c(=O)c2ccccc21,-8.94
